Compound activity (PubChem)
SW480 rereplic = inducers of DNA re-replication in SW480 colon cancer cells; SW480 DNA re-replication, Hoechst DNA content imaging, 48 h; Potency, µM (highest dose often 46.1 µM), without a hit: at the highest dose re-replication activation, most hits filed as activators; 340,000 compounds, 1.8% hits; AID 624297; also: potency is read from the fitted curve at half-maximal effect; % of control where 0% means no effect; nearly all actives have a fitted effect of over 55% in size
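SW480 cells exposed to compounds for 48 hr at 37 C, 5% CO2, then Hoechst-stained 40 min. Nuclear DNA content imaged by fluorescence scanning (405 nm excitation, 500-530 nm emission); re-replication scored as increased high-intensity nuclei.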
MCF10A rereplic = DNA re-replication induction in MCF 10a cells; MCF 10A DNA re-replication, Hoechst nuclear intensity, 48 h; Potency, µM (doses to about 46.1 µM), for inactives: top-dose activity, positive = re-replication, usual class: activators; AID 624296; 350,000 compounds, 2.9% hits; also: potency is read from the fitted curve at half-maximal effect; % of control where 0% means no effect; nearly all actives have a fitted effect of over 50% in size
Chronic BCR inh = chronic active BCR signaling inhibition; ABC-DLBCL IkBa-CBG/CBR reporter, luminescence ratio, 4 h; Potency, µM (top dose mostly 46.1 µM), inactives show at the top dose activity change, negative = inhibition, usual class: inhibitors; 340,000 compounds, 0.05% hits; AID 493014; active = well fitted inhibition curve with a large enough effect in the signal ratio, with a control signal flat, not every such curve was filed as active; inconclusive = small, poorly fitted or top-dose-only effect, or effect the other way, or a change in a side signal; the % refers to the signal ratio;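 also: potency is read from the fitted curve at half-maximal effect; plate controls were basal doxycycline-induced cells for no effect and cells given 10 µM MG132 for full effect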
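Cell line TMD8 (human ABC DLBCL), stably expressing tet-inducible CBG68-IkBa fusion and CBR; IMDM/0.5% FBS; cpd up to 46 uM; dox induction, 4 h, 37C/5% CO2; dual luminescence; green/red ratio; MG132 control.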
DT40 TDP1 CPT = DT40-hTDP1 cell growth loss with CPT. chicken DT40 Tdp1-/-;hTDP1 cells + 20 nM CPT, ATP luminescence, 48 h. Potency, µM (top dose mostly 46.2 µM), for inactives: top-dose activity change, negative = growth inhibition, hits mostly inhibitors. 420,000 compounds, 12% hits. AID 686979; also: potency is read from the fitted curve at half-maximal effect; % is scaled to controls: 0 for no effect and ±100 for the full control effect; nearly all actives have a fitted effect of over 55% in size
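Chicken DT40 Tdp1-/- cells stably complemented with human TDP1 were seeded at 400 cells/well in medium containing 20 nM camptothecin, exposed to pin-transferred compounds, and grown at 37 °C for at least 48 hr. Viability was read as ATP luminescence.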
DT40 TDP1 no CPT = qHTS for Inhibitors of human tyrosyl-DNA phosphodiesterase 1 (TDP1): qHTS in cells in absence of CPT | DT40 Tdp1-/- hTDP1 cells, no CPT, ATP luminescence, 48 h | Potency, µM (titrated, usually from 46.2 µM), without a hit: at the top dose activity change, negative = growth inhibition, actives largely listed as inhibitors | 420,000 compounds, 15% hits; also: potency is read from the fitted curve at half-maximal effect; % is scaled to controls: 0 for no effect and ±100 for the full control effect; nearly all actives have a fitted effect of over 55% in size
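Luminescent ATP content (CellTiter-Glo) served as the growth readout. Knockout chicken DT40 cells expressing human TDP1 were exposed to compounds without camptothecin for a minimum 48 hr at 37 °C.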
IL1B secr inh = blocks inflammasome-driven IL-1 beta release; THP-1 LPS/ATP IL-1B secretion, AlphaLISA, 16 h; hits give low values; activity change, % at 57.5 µM; 360,000 compounds, 4.7% hits; AID 743279; in the data active = activity change below about -50%; inconclusive = mostly about -30% to -49%; also: % is scaled to controls: 0 for no effect and ±100 for the full control effect
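THP-1 cells pretreated 1 hr with compounds (up to 57.5 uM final), then stimulated with LPS (250 ng/mL final) plus ATP (1.25 mM final); secreted IL-1B measured by AlphaLISA after 16 hr, decreased signal indicating inhibition.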
An asterisk follows results filed as active; ? = inconclusive; / = not tested or not shown; [ ] = another dose, or the depositor's remark. In the library only some 19% were active in any assay of this set; here they are far more common. Unless noted, calls follow the shape of the dose curve; as a rule, active = well fitted curve in the direction sought with a large enough effect; inconclusive = small, poorly fitted or top-dose-only effect, or another doubt; inactive = no such curve, though single readings can be large; an effect the other way counts as inactive or inconclusive.

SMILES | SW480 rereplic | MCF10A rereplic | Chronic BCR inh | DT40 TDP1 CPT | DT40 TDP1 no CPT | IL1B secr inh
CCn1cc(CNC(=O)c2cc(-c3ccc(C)c(C)c3)nc3ccccc23)c(C)n1 | / | / | / | 14.6µM* | 16.4µM* | /
O=C(N=Nc1c(O)n(Cc2ccccc2)c2ccccc12)c1cc2ccccc2cc1O | ? | 10.3µM* | ? | ? | 14.6µM* | 0.8
CC1(Cc2cccc(C(F)(F)F)c2)C(=O)Nc2c(Cl)ccc(Cl)c21 (configuration not stated) | / | / | / | ? | ? | 54.6
CN(Cc1ccco1)c1ncncc1-c1cccnc1 | / | / | / | -8.6% | -3.7% | /
COc1ccc(-c2cc(-c3ccccc3)nc(SC(C)C(=O)O)c2C#N)cc1 (configuration not stated) | -6.0% | ? | -10.1% | ? | 25.9µM* | 18.1
Cc1cc(C)c(CC(=O)c2ccccc2)c(C)c1 | -7.9% | 1.0% | / | -28.3% | ? | 12.7
COc1ccc(NC(=O)c2cnn(-c3ccc(F)cc3F)c2C2CCN(C(=O)OC(C)(C)C)CC2)cc1Cl | / | / | / | ? | 18.4µM* | /
COc1ccccc1CNC(=O)CCCn1c(=O)c2ccccc2n(Cc2ccccc2F)c1=O | / | / | / | 9.2µM* | 7.31µM* | /
COc1ccc(C2C(C(=O)N3CCCCC3)c3ccccc3C(=O)N2C)cc1 (configuration not stated) | ? | 11.6µM* | -0.1% | ? | -27.9% | 34.3
Cc1ccc(Cl)cc1Nc1nn2c(=O)c3ccc(C(=O)N4CCCC(C)C4)cc3nc2s1 (configuration not stated) | / | / | -1.5% | ? | ? | /
COc1ccc(CN2C(=O)c3ccccc3C2C(=O)NC2CCCCCC2)c(OC)c1 (configuration not stated) | 13.1% | -2.3% | -25.7% | -8.5% | ? | -53.8*
Oc1cccc2ccc(/C=C/c3cccs3)nc12 | 11.2µM* | ? | ? | 15.8µM* | 14.1µM* | -10.7
COc1ccc(/C=C/c2nc(-c3ccccc3O)n[nH]2)cc1OC | -8.7% | ? | ? | ? | ? | -99.2*
Cc1ccc(Cl)cc1N1CCN(C(=O)c2cc(S(=O)(=O)N3CCCCC3)cn2C)CC1 | / | / | / | 13µM* | 20.6µM* | /
CCOC(=O)c1c(C)[nH]c(C(=O)N/N=C/c2cc([N+](=O)[O-])ccc2O)c1C | 6.9% | -1.4% | ? | 6.51µM* | 6.51µM* | 96.5
Cc1cc(C(=O)CSc2nnc(-c3ccc(F)cc3)o2)c(C)n1CC1CCCO1 (configuration not stated) | -7.1% | 1.9% | 18.0% | ? | 20.6µM* | 25.4
CC(C)COCc1ccc(O)c2ncccc12 | ? | 29.9% | ? | 0.92µM* | 0.651µM* | 126.7
COCCCNC(=O)c1ccc(N2CCCC2)c(NS(=O)(=O)c2ccc(C)cc2)c1 | ? | 21.1% | -1.0% | -26.5% | ? | -5.4
Cc1cc(C(=O)COc2cccc(-n3cnnn3)c2)c(C)n1-c1ccccc1 | -2.9% | ? | -0.2% | 23.1µM* | 20.6µM* | ?
Cc1cc2nc(-c3ccc(SCC(=O)N4CCc5ccccc54)nc3)[nH]c2cc1C | 2.0% | 13.4% | 7.9% | 9.2µM* | 23.1µM* | 109.2
CC1CCc2c(sc(NC(=O)c3ccc(N4C(=O)CCC4=O)cc3)c2C(N)=O)C1 (configuration not stated) | ? | ? | 2.5% | -1.6% | -0.1% | -26.9
O=C(c1cc(Cl)nc2ccccc12)N1CCCCC1 | -1.0% | 9.9% | 6.5% | -21.6% | -11.7% | 26.4
O=C(O)C(c1ccccc1)C(O)c1ccc2c(c1)OCO2 (configuration not stated) | -3.0% | 3.4% | / | 9.8% | 13.5% | 4.4
CC1CCC(NC(=O)CCS(=O)(=O)c2ccc3c(c2)CCN3C(=O)C2CC2)CC1 (configuration not stated) | -1.4% | 0.8% | -0.9% | -22.9% | 0.0% | 0.0
Cc1oc2c(c1C(=O)Nc1ccccc1Br)C1=NCCN1C=N2 | / | / | / | 18.4µM* | 20.6µM* | /
SMILES | SW480 rereplic | MCF10A rereplic | Chronic BCR inh | DT40 TDP1 CPT | DT40 TDP1 no CPT | IL1B secr inh
S=c1nc(Cc2ccccc2)[nH]c2ccccc12 | -3.2% | 16.9% | -9.0% | 25.9µM* | ? | 24.3
CC(C)Cc1nc(N2CCN(C(=O)c3ccccc3)CC2)c(C#N)c2c1CCC2 | 15.5% | ? | -6.6% | ? | ? | 12.4
CCCN(CCC)Cc1cc2ccccc2c2c1COC2 | 1.2% | 4.8% | ? | ? | ? | 35.5
Cn1nnc2cc(NC(=O)Nc3ccccc3F)ccc21 | / | / | / | ? | 16.4µM* | ?
O=S(=O)(Nc1cccc(S(=O)(=O)N2CCCCCC2)c1)c1ccc(F)cc1F | -1.0% | 1.4% | 8.9% | 7.2% | 8.8% | 25.7
Cc1nn(C)cc1S(=O)(=O)Nc1ncccn1 | -12.1% | 1.9% | 5.4% | 8.8% | 1.7% | 6.5
COc1ccc(OCCN2CCC(C(=O)NC(c3ccc(C)cc3)c3ccccn3)CC2)cc1 (configuration not stated) | / | / | / | -27.7% | -14.5% | -26.9
CS(=O)(=O)N1CCc2cc(C(=O)Nc3ccc(O)cc3)ccc21 | -7.7% | -1.0% | -12.5% | 6.0% | 0.1% | 11.7
CCCCN1CC(COCc2ccccc2)Oc2cccc(Oc3ccc(OC)cc3)c2S1(=O)=O (configuration not stated) | -2.5% | 18.3% | / | ? | 18.4µM* | 25.3
CCCCN(c1ccccc1)S(=O)(=O)c1cc2c3c(c1)C(C)C(=O)N3CCC2 (configuration not stated) | / | / | 24.2% | 10.3µM* | 29.1µM* | /
N#Cc1c(Nc2ccccc2)s[nH]c1=O | ? | ? | 0.2% | 8.2µM* | 8.2µM* | ?
CC(=O)OC1COC(n2c(O)c(N=NC(N)=S)c3ccccc32)C(OC(C)=O)C1OC(C)=O (configuration not stated) | ? | 0.651µM* | 1.4% | -24.6% | -0.1% | 6.8
O=P(O)(O)C(O)(Cn1ccnc1)P(=O)(O)O | 0.0% | 0.7% | / | 3.9% | -1.9% | /
Cc1cc(SCC(=O)Nc2cccc(S(=O)(=O)NC3=NCCCCC3)c2)c(C)cc1Br | 5.7% | ? | ? | 14.9% | ? | -63.8*
CSc1cccc(NC(=O)/C=C/c2ccc(Cl)cc2)c1 | -0.4% | 16.1% | ? | ? | ? | -72.3*
